{"source": "the supplement of paper PMC3414501", "key": {"[1]": {"tested_on": "S. cerevisiae SK1 pCDA2-eGFP (USY613), sporulating", "test": "CDA2-GFP sporulation assay sensitivity score (z-score vs DMSO controls); higher = stronger inhibition of sporulation, active = hit call of the paper"}, "[2]": {"tested_on": "S. cerevisiae NKY1551 his4x/his4B, sporulating", "test": "HIS4 meiotic recombination assay sensitivity score (z-score vs DMSO controls); higher = stronger inhibition of sporulation/recombination, active = hit call of the paper"}, "[3]": {"tested_on": "S. cerevisiae BY4741 (wild-type), vegetative growth in YPD", "test": "growth sensitivity score (doubling time z-score vs DMSO controls); higher = slower growth, strongly negative scores also mark growth inhibition (complete suppression), active = hit call of the paper", "summary_of_the_method": "(§1)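 Rich medium in microtiter plates was seeded with Saccharomyces cerevisiae strains BY4741 and AD1-9 at an OD600 of 0.065, and compounds were added as a 1:100 dilution of DMSO stock. A Tecan GENios reader recorded optical density every 15 min for 24 hours, with eight solvent-only wells in each experiment. Average doubling time was the time to reach a set generation point divided by generation number. The growth sensitivity score was the compound mean minus the solvent-only mean, divided by the solvent-only standard deviation.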"}, "[4]": {"tested_on": "S. cerevisiae AD1-9 (efflux-pump deficient), vegetative growth in YPD", "test": "growth sensitivity score (doubling time z-score vs DMSO controls); higher = slower growth, strongly negative scores also mark growth inhibition (complete suppression), active = hit call of the paper", "summary_of_the_method": "as §1"}}, "note": "Where a name gives a salt, the structure may show the parent alone.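 Wherever CDA2-GFP sporulation assay sensitivity score (z-score vs DMSO controls) is given: active if sensitivity score above 5.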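 Wherever HIS4 meiotic recombination assay sensitivity score (z-score vs DMSO controls) is given: active if sensitivity score above 5.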"}
{"compound": "C[C@H]1COc2c(N3CCN(C)CC3)c(F)cc3c(=O)c(C(=O)O)cn1c23", "note": "[Levofloxacin] (stock concentration (mM, diluted 1:100): 10)", "values": [{"measurement": "CDA2-GFP sporulation assay sensitivity score", "setting": "[1]", "result": "-0.01 (inactive)"}, {"measurement": "HIS4 meiotic recombination assay sensitivity score", "setting": "[2]", "result": "0.16 (inactive)"}, {"measurement": "growth sensitivity score", "setting": "[3]", "result": "-0.66 (inactive)"}]}
{"compound": "Nc1nnc(-c2cccc(Cl)c2Cl)c(N)n1", "note": "[Lamotrigine] (stock concentration (mM, diluted 1:100): 10.3)", "values": [{"measurement": "CDA2-GFP sporulation assay sensitivity score", "setting": "[1]", "result": "0.64 (inactive)"}, {"measurement": "HIS4 meiotic recombination assay sensitivity score", "setting": "[2]", "result": "-1.72 (inactive)"}, {"measurement": "growth sensitivity score", "setting": "[3]", "result": "-1.57 (inactive)"}]}
{"compound": "CCN1CCCC1CNC(=O)c1cc(S(=O)(=O)CC)c(N)cc1OC", "note": "(stereo not drawn) [Amisulpride] (stock concentration (mM, diluted 1:100): 10)", "values": [{"measurement": "CDA2-GFP sporulation assay sensitivity score", "setting": "[1]", "result": "-0.38 (inactive)"}, {"measurement": "growth sensitivity score", "setting": "[4]", "result": "-0.73 (inactive)"}, {"measurement": "growth sensitivity score", "setting": "[3]", "result": "-0.22 (inactive)"}]}
{"compound": "CCc1oc2ccccc2c1C(=O)c1cc(Br)c(O)c(Br)c1", "note": "[Benzbromarone] (stock concentration (mM, diluted 1:100): 10)", "values": [{"measurement": "CDA2-GFP sporulation assay sensitivity score", "setting": "[1]", "result": "13.7 (active)"}, {"measurement": "HIS4 meiotic recombination assay sensitivity score", "setting": "[2]", "result": "-1.58 (inactive)"}, {"measurement": "growth sensitivity score", "setting": "[3]", "result": "72.3 (active)"}]}
{"compound": "N[C@@H](C(=O)N[C@@H]1C(=O)N2C(C(=O)O)=C(Cl)CS[C@H]12)c1ccccc1", "note": "[Cefaclor] (stock concentration (mM, diluted 1:100): 10)", "values": [{"measurement": "HIS4 meiotic recombination assay sensitivity score", "setting": "[2]", "result": "1.51 (inactive)"}, {"measurement": "growth sensitivity score", "setting": "[4]", "result": "-1.29 (inactive)"}, {"measurement": "growth sensitivity score", "setting": "[3]", "result": "0.84 (inactive)"}]}
{"compound": "CCOC(=O)N1CCC(=C2c3ccc(Cl)cc3CCc3cccnc32)CC1", "note": "[Loratadine] (stock concentration (mM, diluted 1:100): 10)", "values": [{"measurement": "CDA2-GFP sporulation assay sensitivity score", "setting": "[1]", "result": "3.83 (inactive)"}, {"measurement": "HIS4 meiotic recombination assay sensitivity score", "setting": "[2]", "result": "-1.19 (inactive)"}, {"measurement": "growth sensitivity score", "setting": "[3]", "result": "335 (active)"}]}
{"compound": "Cc1c2oc3c(C)ccc(C(=O)N[C@@H]4C(=O)N[C@H](C(C)C)C(=O)N5CCC[C@H]5C(=O)N(C)CC(=O)N(C)[C@@H](C(C)C)C(=O)O[C@@H]4C)c3nc-2c(C(=O)N[C@@H]2C(=O)N[C@H](C(C)C)C(=O)N3CCC[C@H]3C(=O)N(C)CC(=O)N(C)[C@@H](C(C)C)C(=O)O[C@@H]2C)c(N)c1=O", "note": "[Dactinomycin] (stock concentration (mM, diluted 1:100): 10)", "values": [{"measurement": "HIS4 meiotic recombination assay sensitivity score", "setting": "[2]", "result": "0.61 (inactive)"}, {"measurement": "growth sensitivity score", "setting": "[4]", "result": "-0.59 (inactive)"}, {"measurement": "growth sensitivity score", "setting": "[3]", "result": "1.17 (inactive)"}]}
{"compound": "CCOc1cc(CC(=O)N[C@@H](CC(C)C)c2ccccc2N2CCCCC2)ccc1C(=O)O", "note": "[Repaglinide] (stock concentration (mM, diluted 1:100): 10)", "values": [{"measurement": "CDA2-GFP sporulation assay sensitivity score", "setting": "[1]", "result": "2 (inactive)"}, {"measurement": "HIS4 meiotic recombination assay sensitivity score", "setting": "[2]", "result": "0.84 (inactive)"}, {"measurement": "growth sensitivity score", "setting": "[3]", "result": "2.53 (active)"}]}
{"compound": "Nc1[nH]c(=O)ncc1F", "note": "[5-Fluorocytosine] (stock concentration (mM, diluted 1:100): 10.5)", "values": [{"measurement": "CDA2-GFP sporulation assay sensitivity score", "setting": "[1]", "result": "0.12 (inactive)"}, {"measurement": "growth sensitivity score", "setting": "[4]", "result": "36.6 (active)"}, {"measurement": "growth sensitivity score", "setting": "[3]", "result": "54.5 (active)"}]}
{"compound": "Cc1occc(=O)c1O", "note": "[Maltol] (stock concentration (mM, diluted 1:100): 10)", "values": [{"measurement": "CDA2-GFP sporulation assay sensitivity score", "setting": "[1]", "result": "1.2 (inactive)"}, {"measurement": "growth sensitivity score", "setting": "[4]", "result": "-1.16 (inactive)"}, {"measurement": "growth sensitivity score", "setting": "[3]", "result": "-0.74 (inactive)"}]}
{"compound": "N[C@@H](C(=O)N[C@@H]1C(=O)N2C(C(=O)O)=C(CSc3cn[nH]n3)CS[C@H]12)c1ccc(O)cc1", "note": "[Seapuron] (stock concentration (mM, diluted 1:100): 8.6)", "values": [{"measurement": "HIS4 meiotic recombination assay sensitivity score", "setting": "[2]", "result": "0.57 (inactive)"}, {"measurement": "growth sensitivity score", "setting": "[4]", "result": "-1.14 (inactive)"}, {"measurement": "growth sensitivity score", "setting": "[3]", "result": "-0.6 (inactive)"}]}
{"compound": "CCn1cc(C(=O)O)c(=O)c2cc(F)c(N3CCN(C)CC3)cc21", "note": "[Pefloxacin mesylate] (stock concentration (mM, diluted 1:100): 7.9)", "values": [{"measurement": "CDA2-GFP sporulation assay sensitivity score", "setting": "[1]", "result": "-0.85 (inactive)"}, {"measurement": "growth sensitivity score", "setting": "[4]", "result": "3.65 (active)"}, {"measurement": "growth sensitivity score", "setting": "[3]", "result": "-1.1 (inactive)"}]}
{"compound": "Nc1nc(N)nc(-c2cc(Cl)ccc2Cl)n1", "note": "[Irsogladine maleate] (stock concentration (mM, diluted 1:100): 6.9)", "values": [{"measurement": "CDA2-GFP sporulation assay sensitivity score", "setting": "[1]", "result": "0.91 (inactive)"}, {"measurement": "growth sensitivity score", "setting": "[4]", "result": "-0.44 (inactive)"}, {"measurement": "growth sensitivity score", "setting": "[3]", "result": "-1.26 (inactive)"}]}
{"compound": "Cc1cccc(CCN2CCC(C(=O)c3ccc(NS(C)(=O)=O)cc3)CC2)n1", "note": "(stock concentration (mM, diluted 1:100): 9.9)", "values": [{"measurement": "CDA2-GFP sporulation assay sensitivity score", "setting": "[1]", "result": "-0.99 (inactive)"}, {"measurement": "HIS4 meiotic recombination assay sensitivity score", "setting": "[2]", "result": "-3.32 (inactive)"}, {"measurement": "growth sensitivity score", "setting": "[3]", "result": "-0.44 (inactive)"}]}
{"compound": "CC(C(=O)O)c1ccc(CC2CCCC2=O)cc1", "note": "(stereo not drawn) [Loxoprofen sodium] (stock concentration (mM, diluted 1:100): 9.1)", "values": [{"measurement": "CDA2-GFP sporulation assay sensitivity score", "setting": "[1]", "result": "-0.04 (inactive)"}, {"measurement": "growth sensitivity score", "setting": "[4]", "result": "-0.52 (inactive)"}, {"measurement": "growth sensitivity score", "setting": "[3]", "result": "-0.61 (inactive)"}]}
{"compound": "COc1ccc(-c2oc3c(CC=C(C)C)c(O[C@@H]4O[C@H](CO)[C@@H](O)[C@H](O)[C@H]4O)cc(O)c3c(=O)c2O[C@@H]2O[C@@H](C)[C@H](O)[C@@H](O)[C@H]2O)cc1", "note": "[Icariin] (stock concentration (mM, diluted 1:100): 10)", "values": [{"measurement": "CDA2-GFP sporulation assay sensitivity score", "setting": "[1]", "result": "-1.61 (inactive)"}, {"measurement": "HIS4 meiotic recombination assay sensitivity score", "setting": "[2]", "result": "0.32 (inactive)"}, {"measurement": "growth sensitivity score", "setting": "[3]", "result": "-1.71 (inactive)"}]}
